From PubChem BioAssay AID463173 (ICCB-Longwood Screening Facility, Harvard Medical School, 2010)
The whole screen tested about 52,000 compounds, of which about 4,300 (8.3%) were called active. This excerpt belongs to a sample that is enriched for actives. A number with no mark means an inactive call. Cut-off read from the data, not from the text of the source: active = survival mostly below about 52% (no sharp cut-off); inactive = mostly above about 56%.

System: DeltatarO mutant
Assay: growth inhibition of S. aureus wild type versus tarO mutant, primary screen, teichoic acid synthesis inhibitors, RN4220, OD600 (AID 463173)
Details: OD600, 18 h, hits give low values, screened at 18.75 µg/mL (by protocol)

| SMILES | survival |
| --- | --- |
| CCn1c2ccccc2c2cc(NC(=O)COc3cc(C)c(Cl)c(C)c3)ccc21 | 50% (active) |
| CCOc1ccc(C(=O)C(CC(CN2CCOCC2)C(=O)c2ccc(OCC)cc2)CN2CCOCC2)cc1 (stereo not given) | 104% |
| O=C(CCCn1c(=O)c2sccc2n(Cc2c(F)cccc2Cl)c1=O)NCc1ccccc1 | 138% |
| COc1cccc(/C=N/NC(=O)CSCc2ccccc2)c1O | 69% |
| CCOc1ccc(NC(=O)CSc2cn(CC(=O)N3CCCCCC3)c3ccccc23)cc1 | 95% |
| Cc1cc2nc(-c3ccc(Br)cc3)cc(C(F)(F)F)n2n1 | 37% (active) |
| COc1ccc(N(Cc2cccs2)C(=O)COc2ccc(C(C)C)cc2)cc1 | 80% |
| O=C(Nc1ccccc1C(=O)O)c1cccc(S(=O)(=O)N2CCCC2)c1 | 87% |
| CSc1nc(C)cc(Nc2cccc(C(=O)O)c2)n1 | 63% |
| Cc1ccc(C)c(N2CCN(c3nc4ccccc4n4c(C)nnc34)CC2)c1 | 77% |
| Cc1cccn2c(=O)cc(CSc3nnc(NC(=O)COc4ccccc4)s3)nc12 | 84% |
| CSc1cccc(Nc2cc(C(=O)NCCCN(Cc3ccccc3)C(C)C)c3ccccc3n2)c1 | 88% |
| CCc1ccccc1NC(=O)c1cc2c(Cl)nc3ccccc3c2s1 | 42% (active) |
| COc1ccc(S(=O)(=O)N(C(=O)c2ccncc2)c2ccc3oc(C)c(C(C)=O)c3c2)cc1 | 152% |
| Cc1ccc2nc(N3CCN(c4cccc(Cl)c4)CC3)c(-n3nc(C)cc3C)nc2c1 | 0% (active) |
| Cc1cccc(N2CCN(c3ccc(NC(=O)c4ccccc4)cc3C(=O)O)CC2C)c1 (stereo not given) | 81% |
| CC1(C)CC(=O)c2cc(C(=O)Nc3ccc(Br)cc3)c(=O)n(-c3ccc(Cl)cc3)c2C1 | 42% (active) |
| CCOC(=O)c1csc2c1CCC/C2=N/OC(C)=O | 86% |
| COc1ccc(NC(=O)C(C)N2Cc3ccccc3C2=O)cc1OC (stereo not given) | 101% |
| Cc1ccc(C(=O)N(Cc2ccco2)Cc2ccco2)cc1 | 61% |

| SMILES | survival |
| --- | --- |
| CCOc1cc(C(=O)OCc2cc(=O)n3nc(CC)sc3n2)cc(OCC)c1OCC | 87% |
| O=C(Nc1ccc2nn(-c3ccccc3)nc2c1)c1ccc(-c2cccc(Cl)c2)o1 | 105% |
| COc1ccc(CC(=O)NCC(c2ccc(Cl)cc2)N2CCOCC2)cc1 (stereo not given) | 71% |
| CCCCNC(=O)c1c(C)oc2ncn(CC(C)C)c(=O)c12 | 6% (active) |
| COC(=O)c1c(NC(=O)C2c3ccccc3Oc3ccccc32)sc2c1CCC(C(C)(C)C)C2 (stereo not given) | 78% |
| CN(Cc1ccccc1)c1ncnc2c1nnn2C | 72% |
| CCOc1ccc(-n2c(=O)c3c(C)c(C(=O)N(C)C)sc3n(Cc3cc(C)ccc3C)c2=O)cc1 | 0% (active) |
| Cc1c(NC(=O)Nc2ccccc2C(F)(F)F)sc2nc3n(c(=O)c12)CCC(C)CC3 (stereo not given) | 83% |
| O=C(NCCc1ccccc1)c1cc(-c2ccccc2)nc2n[nH]c(-c3ccccc3)c12 | 55% |
| Cc1cc(C)c(NC(=O)CSc2nc3ccccc3nc2N2CCCCC2)c(C)c1 | 39% (active) |
| Cc1cc(F)ccc1NC(=O)CS(=O)(=O)c1cccc2nsnc12 | 77% |
| CCc1nnc(NC(=O)c2nc(S(C)(=O)=O)ncc2Cl)s1 | 66% |
| CCCCNC(=O)CSc1nc2cc3c(cc2c(=O)n1Cc1ccc(C(=O)NCCc2ccc(OC)c(OC)c2)cc1)OCO3 | 85% |
| Fc1ccc(N2CCN(c3ncnc4[nH]ncc34)CC2)cc1 | 95% |
| COc1cc(-c2noc(-c3ccc(NCCc4ccccc4)c([N+](=O)[O-])c3)n2)cc(OC)c1OC | 66% |
| CCc1ccc(C2C(C(=O)Nc3ccccc3)=C(C)Nc3c(C(=O)Nc4ccc(C)cc4)cnn32)cc1 (stereo not given) | 17% (active) |
| CC(=O)c1cc2c(cc1N/C(=N/S(=O)(=O)c1ccc(Br)cc1)c1ccccc1)OCO2 | 69% |
| O=C1Nc2ccccc2C1=Nc1ccc(Br)cc1 | 74% |
| CCC(C)(C)n1nnnc1C(c1ccccc1)N1CCc2ccccc2C1 (stereo not given) | 79% |
| COc1cc(NC(=O)c2cc(Cl)c(OC)c(Cl)c2)ccc1NC(=O)c1cc2ccccc2o1 | 82% |

| SMILES | survival |
| --- | --- |
| CCN(C(=O)C1CCCN(c2ncnc3c2nc2n3CCCCC2)C1)c1cccc(C)c1 (stereo not given) | 75% |
| CC(=O)c1ccc(NC(=O)c2nc(-c3ccc(C)cc3)n3c2CCCCC3)cc1 | 58% |
| CCOC(=O)N1CCc2c(sc(NCc3ccc(N(C)C)cc3)c2C(=O)Nc2ccc(OC)cc2)C1 | 77% |
| COc1ccc(Cn2ccn(Cc3cccc(OC)c3)c(=O)c2=O)cc1 | 46% (active) |
| CCCn1c2ccccc2c2cnn(CC(=O)N(CCCOC(C)C)Cc3ccco3)c(=O)c21 | 87% |
| Cc1ccccc1OCc1nnc(SCC(=O)N(Cc2ccccc2)C(C)(C)C)o1 | 59% (active) |
| CCC(=O)N1CCc2cc(CNC(=O)Nc3cc(C)ccc3C)ccc21 | 84% |
| O=C(COc1ccc(Br)cc1Cl)Nc1ncn[nH]1 | 91% |
| COc1ccc(-c2ccc3c(N)c(C(=O)NCc4ccc(C)cc4)sc3n2)cc1 | 69% |
| CCOc1ccc(CCNC(=O)CCCc2nnc3n(CC)c(=O)c4sccc4n23)cc1OCC | 92% |
| CC(C)c1ccc(CNC(=O)c2ccc(N3CCCC3)c(NC(=O)NCc3ccc(F)cc3)c2)cc1 | 47% (active) |
| CCOc1ccccc1NC(=O)C1CCN(S(=O)(=O)c2c(C)noc2/C=C/c2ccco2)CC1 | 72% |
| O=C(Nc1ccc(OC(F)(F)F)cc1)C(NS(=O)(=O)c1cccc2nsnc12)c1ccccc1 (stereo not given) | 56% |
| O=C(NCCc1nc2ccccc2n1CCCOc1ccc(Cl)cc1)C1CCCCC1 | 24% (active) |
| CSc1nn(Cc2ccc(F)cc2)c(N(C(C)=O)C(C)=O)c1S(=O)(=O)c1ccccc1 | 74% |
| Cc1ccc(C)c(NC(=O)c2cnc(N3CCCC3)nc2C)c1 | 94% |
| O=C(CSCn1nnc2c(=O)[nH]c(Cc3ccc(F)cc3)nc21)Nc1cccc(C(F)(F)F)c1 | 64% |
| CCCn1c(COc2cccc(C)c2)nc2ccccc21 | 12% (active) |
| COc1cccc(CNC(=O)CCc2c(C)nc3c(c(C)nn3-c3ccc(C)c(C)c3)c2C)c1 | 67% |
| Cc1cc(Nc2cccc(C(F)(F)F)c2)nc2ccc(NC(=O)c3ccc(N(C)C)cc3)cc12 | 55% |
